Screening data from PubChem.
A selection: hits, their analogues and other compounds. The true share with any hit is near 8%.
ELG1 repair inh – ELG1-dependent DNA repair inhibition; HEK293T ELG1-luciferase reporter, luminescence, 16 h; DNA damage induced by 5-fluorouridine; Potency, µM (series often up to 46.1 µM), for inactives: top-dose activity change, negative = inhibition, usual class: inhibitors; hit rate 2.3% among 330,000; AID 504467; note: potency is the fitted concentration of half-maximal effect; nearly all actives have a fitted effect of over 55% in size
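HEK293T cells expressing luciferase-tagged ELG1 (2,000/well) received 5-Fluorouridine plus compound or DMSO for 16 hr at 37 °C. Luciferase was read by ONE-Glo luminescence after 30 min at room temperature.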
Gal4-VP16 FLuc – inhibits Gal4-VP16 luciferase reporter, ROR gamma counter-screen; Drosophila S2 Gal4-VP16 UAS-luciferase, luminescence, 20 h; hit rate 3.5% among 310,000; Potency, µM (series often up to 53.6 µM), inactives show top-dose activity, negative = inhibition, usual class: inhibitors;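 note: Gal4-VP16 expression switched on by copper sulfate through the metallothionein promoter; potency is the fitted concentration of half-maximal effect; nearly all actives have a fitted effect of over 50% in size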
Coupling enz – counter-screen for Giardia aldolase inhibitors: coupling enzyme system; coupling enzyme system counterscreen, AmpLite Red fluorescence; activity change, negative = inhibition, % at 58.2 µM, hits read low; hit rate 0.67% among 290,000; AID 2472; in the data active = activity change below about -30%
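First, compound is pin-transferred into glyceraldehyde-3-phosphate coupling-enzyme reagent at 57.5 uM final and held 10 min at RT. Next, substrate, coupling system and AmpLite Red are added. After 20 min RT, fluorescence (525/598 nm) is read.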
TSHR antag – human thyrotropin receptor antagonism; P16473; TSHR-expressing cells, TSH-stimulated cAMP HTRF, 2 h; stronger effect = lower value; activity change, negative = inhibition, % at 11.5 µM; hit rate 0.2% among 330,000;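 active = activity change below a set negative limit, meaning inhibition stronger than a set level, cut at about -70% in these data; inconclusive = activity change between two set negative limits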
Target sequence (P16473 whole entry, looked up): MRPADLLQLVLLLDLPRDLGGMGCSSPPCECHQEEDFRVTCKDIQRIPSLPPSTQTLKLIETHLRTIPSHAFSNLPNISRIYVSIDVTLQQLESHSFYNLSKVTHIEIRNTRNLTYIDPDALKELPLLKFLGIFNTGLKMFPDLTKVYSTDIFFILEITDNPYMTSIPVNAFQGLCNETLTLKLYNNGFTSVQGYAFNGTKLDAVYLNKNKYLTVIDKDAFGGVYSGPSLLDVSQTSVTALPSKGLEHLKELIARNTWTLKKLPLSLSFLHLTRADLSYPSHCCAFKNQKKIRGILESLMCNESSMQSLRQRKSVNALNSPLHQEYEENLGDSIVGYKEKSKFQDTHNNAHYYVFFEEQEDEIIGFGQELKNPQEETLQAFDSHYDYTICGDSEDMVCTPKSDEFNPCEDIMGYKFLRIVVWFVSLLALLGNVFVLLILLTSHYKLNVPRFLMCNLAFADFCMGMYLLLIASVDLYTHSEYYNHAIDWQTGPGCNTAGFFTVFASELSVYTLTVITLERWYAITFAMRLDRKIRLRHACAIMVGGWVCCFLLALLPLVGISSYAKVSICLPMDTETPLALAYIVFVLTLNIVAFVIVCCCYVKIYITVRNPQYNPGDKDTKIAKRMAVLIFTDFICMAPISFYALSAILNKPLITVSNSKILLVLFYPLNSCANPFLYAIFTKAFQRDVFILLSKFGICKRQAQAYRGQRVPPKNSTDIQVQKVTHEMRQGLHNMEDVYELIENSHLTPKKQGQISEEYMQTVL
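Read-out is FRET at 665 nm (cryptate excitation 337 nm) from a cryptate-tagged anti-cAMP antibody, competed by cell cAMP against cAMP-d2. Compounds are tested on freshly harvested TSHR cells challenged with 4nM TSH (EC80) for 2 hours at 37 deg C.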
RORgamma inh – blocks mouse ROR gamma transcriptional activity. Drosophila S2 Gal4-RORgamma UAS-luciferase reporter, 20 h. hit rate 5.4% among 310,000. P51450. AID 2551. Potency, µM (top dose mostly 53.6 µM), for the others: top-dose activity change, negative = inhibition, actives largely listed as inhibitors; note: potency is the fitted concentration of half-maximal effect; nearly all actives have a fitted effect of over 60% in size
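Luciferase reporter read in Schneider cells carrying Gal4-RORγ (mouse) and UAS-Photinus luciferase; cells given compound 1 h before 700 uM copper sulfate induction, then incubated 20 h at ambient temperature.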
* marks the source's active call; other numbers are inactive results; ? = inconclusive; / = not tested or not shown; ! = not confirmed by another sample; [ ] = another dose, or the depositor's remark. Unless noted, calls come from the whole dose curve; as a rule, active = well fitted curve in the direction sought with a large enough effect; inconclusive = small, poorly fitted or top-dose-only effect, or another doubt; inactive = no such curve, though single readings can be large; an effect the other way counts as inactive or inconclusive. % is set by controls: 0 for no effect and ±100 for the full control effect.

SMILES	ELG1 repair inh	Gal4-VP16 FLuc	Coupling enz	TSHR antag	RORgamma inh
Cn1cc(/C=C(\C#N)C(=O)Nc2ncc(Cc3ccc(Cl)cc3)s2)c2ccccc21	-16%	2.5µM*	1	8	2µM*
CCCOc1ccc(CNC(=S)NCc2ccc(OC(C)C)cc2)cc1	-7%	7.1µM*	1	93	7.1µM*
CCSc1ncnc2sc3c(c12)CCC3	0%	5%	5	-2	-18%
CNC(=O)CSCc1c(Cl)cccc1Cl	-1%	-6%	1	1	-20%
Cn1c(=O)c2c(nc(CN3CCN(c4ccccc4)CC3)n2Cc2c(F)cccc2Cl)n(C)c1=O	10µM*	-8%	1	-12	-7%
CNC(=O)c1cc2c(=O)n3cc(C)ccc3nc2n(Cc2ccco2)c1=N	0%	?	0	-5	11µM*
N#Cc1ccc(C(=O)NC(=S)N2CCOCC2)cc1	8%	/	/	-10	/
CC1(C)SC2C(NC(=O)C(NC(=O)N3CCNC3=O)c3ccccc3)C(=O)N2C1C(=O)O (stereo not given)	/	-3%	4	/	1%
COc1cc(C(=O)Nc2ccccc2N2CCCCC2)cc(OC)c1OC	21µM*	-9%	-2	-11	-33%
NS(=O)(=O)c1ccc(CCNC(=O)c2cc3ccccc3s2)cc1	?	-15%	0	-103*	-41%
CCOc1cc(C(N)=O)cc(Br)c1OCC	8.2µM*	-11%	-3	-4	-23%
S=c1[nH]nc(Cc2cccs2)n1-c1cccc2ccccc12	13%	?	4	-23	4µM*
COC(=O)N/N=C/c1cn(CCOc2cccc(OC)c2)c2ccccc12	-14%	0%	-3	-3	24%
CCC1CCCCN1S(=O)(=O)c1ccc(C(=O)Nc2nnc(C3=COCCO3)o2)cc1 (stereo not given)	-5%	1µM*	/	-2	0.89µM*
Nc1cccc2nsnc12	-3%	-7%	-23	-2	0%
C=C(C)CNC(=S)N/N=C/c1ccco1	1%	3.2µM*	-8	-4	0.56µM*
Cc1cccc(N2CCN(C(=O)Cn3nc(C)n4cccc4c3=O)CC2C)c1 (stereo not given)	-15%	1%	0	-11	-14%
CCc1nc(N2CCCCC2)c2oc3ccccc3c2n1	/	-23%	5	/	16µM*
CSc1nc2nc3c(cc2c(=O)n1-c1ccccc1C)COC(C)(C)C3	0%	1%	-3	-5	3%
COc1ccc(NC(=O)c2cc([N+](=O)[O-])ccc2O)cc1	?	2.8µM*	-14	-29	2.2µM*
O=C(NNC(=S)NC(=O)c1cccnc1)c1ccc(F)cc1	?	?	-10	3	16µM*
Cc1ccc(S(=O)(=O)CCC(=O)NCc2ccccc2F)cc1	12%	/	/	-2	/
CCn1c(=O)c(C(=O)NCc2ccc(F)cc2)c(O)c2ccccc21	10%	?	0	-13	13µM*
COc1ccc(NC(=S)NCCN2CCC(C)CC2)cc1Cl	4%	?	-47*	-23	?
CCN1CCN(S(=O)(=O)c2ccc(Cl)c(C(=O)NC3CCCCC3)c2)CC1	3%	/	/	-7	/
SMILES	ELG1 repair inh	Gal4-VP16 FLuc	Coupling enz	TSHR antag	RORgamma inh
C/C(=N\Nc1cccc2cccnc12)c1ccccn1	?	4µM*	-3	-1	0.63µM*
C=CCn1c(-c2cccc(OC)c2)nc2nc3ccccc3nc21	-19%	-4%	0	-8	-24%
CN(C)c1ccc(/C=N/n2c(-c3ccccc3Br)n[nH]c2=S)cc1	13%	4%	3	-7	3.5µM*
Cc1ccccc1N=CC1=C(O)c2ccccc2C1=O	?	1.3µM*	-4	-18	0.2µM*
CCc1nnc(NC(=O)CCC(=O)N2CCN(CCOc3ccc(C)cc3)CC2)s1	23µM*	-1%	0	-11	21%
CC(=O)c1ccc(NC(=S)N2CCCC(CO)C2)cc1 (stereo not given)	?	-14%	1	4	-43%
O=C/C(=C\Nc1ccccn1)c1nc2cc(Cl)ccc2o1	?	10µM*	-1	2	5.6µM*
COC(=O)/C=C1\S/C(=N/N=C/c2ccc(Cl)cc2)NC1=O	1%	-12%	1	-1	-7%
CCc1cc2ccc(OC)cc2nc1SCC(=O)N1CCN(C(=O)c2ccco2)CC1	21µM*	2%	7	-8	18%
CCOc1ccc(-c2nnc3ccc(SCC(=O)Nc4nc5ccc(C)cc5s4)nn23)cc1	8.2µM*	-12%	-2	1	23%
COCCNc1nc(C)nc2c1nc(-c1ccccc1)n2CCN1CCCC1	/	-11%	3	/	-9%
Cc1c(NC(=S)N/N=C\c2ccccc2O)c(=O)n(-c2ccccc2)n1C	?	-21%	1	12	?
CCOC(=O)Cc1csc(NC(=O)NC2(C(F)(F)F)Oc3ccc(Cl)cc3O2)n1 (stereo not given)	-14%	?	-2	-1	-5%
NC(=O)C1CCN(c2nc(-c3cccc4sc5ccccc5c34)cs2)CC1	/	/	/	-17	/
COc1ccc(NC(=S)NCCCN2CCCC2)cc1Cl	18%	3%	1	-3	-10%
COc1ccc(S(=O)(=O)NCC(c2ccc(F)cc2)N2CCOCC2)cc1Br (stereo not given)	9%	/	/	6	/
OCCNc1nc2ccccc2nc1NCCO	12%	2%	0	-7	22%
CCCCCC(C)NC(=O)CN1C(=O)NC(C)(c2ccc3ccccc3c2)C1=O (stereo not given)	2%	13µM*	/	-7	5µM*
CN(c1ccccc1)S(=O)(=O)c1ccc(C(=O)Nc2nnc(C3CC3)s2)cc1	13%	-2%	4	7	-6%
Cc1ccc(C(=O)NNC(=O)CCC(=O)NCc2ccccc2)cc1Br	10%	-7%	/	-7	-21%
CC1CCN(c2ccc(-c3ccc(NC(=O)C(F)(F)F)cc3)nn2)CC1	?	-29%	0	-11	5.6µM*
O=C(Cc1ccccc1)N/N=C/c1cc(Br)cc(Cl)c1O	?	1.3µM*	-2	7	0.56µM*
S=c1[nH]c(-c2ccccc2)cn1/N=C/c1cccc2ccccc12	-14%	?	-1	4	2.5µM*
COc1ccc(NC(=O)N(Cc2cc3cc(C)ccc3[nH]c2=O)CC2CCCO2)cc1 (stereo not given)	?	0%	0	-9	1%
CCOC(=O)C1Oc2ccccc2C(c2ccccc2)=C1C(C)=O (stereo not given)	/	-5%	6	/	-11%
